For four compounds, growth inhibition, inhibition and outcome results are on record in PubChem BioAssay.

Unmarked numbers belong to inactive results. For some assays here: Potency and affinity values are given separately. Calls of active or inactive are those of the source. Unless noted, no rule for the calls is given here.

The nature of assay [1]: antimalarial activity against Dd2 strain (AID 2302;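 active = growth inhibition above 50% at the single 2 µM test dose, taken to imply half-maximal potency below 2 µM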;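 also: 0% = DMSO untreated growth and 100% = chloroquine plus artemisinin killed control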). The following applies: P. falciparum Dd2 in RBCs, LDH growth readout, 72 h; at 2 µM; hits give high values.
Assay [2] in a line: human hepatoma cell viability loss – ATP luminescence, cytotoxicity control for P. falciparum antimalarial project, primary screen (AID 2303;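 active = inhibition above 50%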;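 also: 0% = DMSO wells and 100% = digitonin-killed cells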). To be noted: HepG2 viability, 24-48 h, at 10 µM, hits give high values.
Assay [3] deals with L-lactate dehydrogenase (Plasmodium falciparum (isolate CDC / Honduras)) (UniProt Q27743). In words: PfLDH activity inhibition – cell lysate, 3D7 strain, counter-screen for P. falciparum growth inhibition project (AID 2304).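 Also: 0% = vehicle and 100% = reference inhibitor.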 To be noted: P. falciparum 3D7 crude extract, LDH APAD/NBT absorbance; at 2 µM; hits give high values. For orientation: Counterscreens check selectivity or assay interference.
Sequence of L-lactate dehydrogenase (Plasmodium falciparum (isolate CDC / Honduras)) (Q27743 whole entry, looked up): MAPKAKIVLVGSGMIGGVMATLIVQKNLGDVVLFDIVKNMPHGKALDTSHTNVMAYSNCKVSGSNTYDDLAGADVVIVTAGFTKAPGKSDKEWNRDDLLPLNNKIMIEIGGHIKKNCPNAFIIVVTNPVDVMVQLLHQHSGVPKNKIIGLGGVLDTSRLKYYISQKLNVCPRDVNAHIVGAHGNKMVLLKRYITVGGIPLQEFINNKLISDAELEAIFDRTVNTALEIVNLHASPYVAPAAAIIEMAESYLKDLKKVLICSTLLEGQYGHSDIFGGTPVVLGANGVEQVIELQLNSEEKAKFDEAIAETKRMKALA

A short description of assay [4]: inhibition of 3D7 malaria parasite growth – strain 3D7 (AID 2306).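 Also: 0% = DMSO wells and 100% = chloroquine plus artemisinin control wells.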 The following applies: P. falciparum 3D7 erythrocytic growth, LDH absorbance, 72 h; at 2 µM; hits give high values.
Assay [5] addresses Calcium-dependent protein kinase 1 (Plasmodium falciparum (isolate 3D7)) (UniProt P62344). Description: PfCDPK1 kinase inhibitors, biochemical, TCAMS library (AID 1159585; cut-off not given, nearly all actives have IC50 up to about 0.98 µM;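 also: inhibitors leave more ATP so luminescence rises with inhibition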). To be noted: recombinant PfCDPK1, Kinase-Glo ATP depletion luminescence. For orientation: Kinase-Glo measures the ATP left after a reaction by luminescence.
Assay [6] deals with Plasmodium falciparum protein kinase 6 (PK6, PF3D7_1337100) (UniProt Q8IDW1). Description: PfPK6 kinase inhibitors, biochemical, TCAMS library (AID 1159586). To be noted: recombinant PfPK6, Kinase-Glo ATP depletion luminescence.
Sequence of Plasmodium falciparum protein kinase 6 (PK6, PF3D7_1337100) (Q8IDW1 1-305): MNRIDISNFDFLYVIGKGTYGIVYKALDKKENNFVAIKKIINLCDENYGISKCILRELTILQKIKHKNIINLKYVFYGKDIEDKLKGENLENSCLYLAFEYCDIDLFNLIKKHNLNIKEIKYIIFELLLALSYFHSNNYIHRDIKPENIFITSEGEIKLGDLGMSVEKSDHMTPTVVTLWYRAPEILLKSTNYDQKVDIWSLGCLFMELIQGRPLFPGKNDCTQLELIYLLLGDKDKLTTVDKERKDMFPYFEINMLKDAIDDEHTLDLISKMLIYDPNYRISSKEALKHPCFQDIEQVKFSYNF
The target of assay [7] is Protein kinase 7 (PK7), Plasmodium falciparum 3D7 (PF3D7_0213400) (UniProt Q7YTF7). In words: inhibition of Plasmodium PK7 catalytic activity – biochemical, TCAMS antimalarial set, Kinase-Glo luminescence (AID 1159587). The following applies: recombinant PfPK7, Kinase-Glo ATP depletion luminescence.
Sequence of Protein kinase 7 (PK7), Plasmodium falciparum 3D7 (PF3D7_0213400) (Q7YTF7 1-343): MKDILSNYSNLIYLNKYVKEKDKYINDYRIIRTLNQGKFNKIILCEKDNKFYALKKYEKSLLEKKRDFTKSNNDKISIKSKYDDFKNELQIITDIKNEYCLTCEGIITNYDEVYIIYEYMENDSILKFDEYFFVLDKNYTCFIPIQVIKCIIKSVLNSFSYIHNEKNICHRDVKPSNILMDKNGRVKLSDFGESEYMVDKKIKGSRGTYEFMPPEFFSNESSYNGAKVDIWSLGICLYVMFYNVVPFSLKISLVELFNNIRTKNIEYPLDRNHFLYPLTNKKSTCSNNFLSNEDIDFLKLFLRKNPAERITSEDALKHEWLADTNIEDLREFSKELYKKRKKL
For assay [8], the target named is Calcium-dependent protein kinase 4 (Plasmodium falciparum (isolate 3D7)) (UniProt Q8IBS5). Description: PfCDPK4 kinase inhibitors, biochemical, TCAMS library (AID 1159588; cut-off not given, nearly all actives have IC50 up to about 0.91 µM). The following applies: recombinant PfCDPK4, Kinase-Glo ATP depletion luminescence.
Sequence of Calcium-dependent protein kinase 4 (Plasmodium falciparum (isolate 3D7)) (Q8IBS5 whole entry, looked up): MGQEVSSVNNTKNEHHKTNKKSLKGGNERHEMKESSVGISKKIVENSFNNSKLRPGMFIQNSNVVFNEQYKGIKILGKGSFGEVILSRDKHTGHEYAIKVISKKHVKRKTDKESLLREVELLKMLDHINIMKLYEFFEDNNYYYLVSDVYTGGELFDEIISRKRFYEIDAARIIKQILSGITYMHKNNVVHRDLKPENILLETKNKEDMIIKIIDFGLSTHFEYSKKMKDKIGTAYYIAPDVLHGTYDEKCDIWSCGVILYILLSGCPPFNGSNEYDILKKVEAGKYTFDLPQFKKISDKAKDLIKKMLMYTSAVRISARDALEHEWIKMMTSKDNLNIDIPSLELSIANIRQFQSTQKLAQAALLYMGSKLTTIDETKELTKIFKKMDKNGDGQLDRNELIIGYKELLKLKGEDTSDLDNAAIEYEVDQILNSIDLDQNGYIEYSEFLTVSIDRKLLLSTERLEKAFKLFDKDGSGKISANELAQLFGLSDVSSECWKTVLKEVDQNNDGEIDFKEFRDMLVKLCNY

Sequence of Calcium-dependent protein kinase 1 (Plasmodium falciparum (isolate 3D7)) (P62344 whole entry, looked up): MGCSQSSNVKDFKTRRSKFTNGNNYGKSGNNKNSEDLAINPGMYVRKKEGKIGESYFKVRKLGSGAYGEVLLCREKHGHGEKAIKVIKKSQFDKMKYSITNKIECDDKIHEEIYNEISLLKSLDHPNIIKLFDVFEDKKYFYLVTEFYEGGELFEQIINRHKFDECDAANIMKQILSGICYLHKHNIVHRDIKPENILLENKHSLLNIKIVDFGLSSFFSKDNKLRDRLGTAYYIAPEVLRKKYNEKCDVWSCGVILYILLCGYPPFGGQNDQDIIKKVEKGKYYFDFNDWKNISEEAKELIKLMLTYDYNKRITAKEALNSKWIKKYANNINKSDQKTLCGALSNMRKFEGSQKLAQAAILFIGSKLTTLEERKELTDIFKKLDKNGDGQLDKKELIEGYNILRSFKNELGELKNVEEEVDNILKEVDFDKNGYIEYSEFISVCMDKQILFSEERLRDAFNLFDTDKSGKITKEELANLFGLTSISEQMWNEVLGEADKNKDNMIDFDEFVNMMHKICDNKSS

For orientation: inhibition means the drop in the measured response relative to a control, in per cent. Regarding `O=c1cc(NCCCCNCc2cccc(Cl)c2)[nH]c2ccccc12`, the growth inhibition in assay [1] was 41%; in assay [4], 98% (active). Moreover, the inhibition in assay [2] was 2%; in assay [3], -3%. Moreover, the result in assay [5], in assay [6], in assay [7] and in assay [8] was inactive.
As for `COc1ccc2ncc(F)c([C@@H](O)CN3CCC(NCc4ccc5c(c4)NCCS5)CC3)c2n1`, the growth inhibition in assay [1] was 69% (active); in assay [4], 99% (active). The results for the inhibition in assay [2] and in assay [3] were 77% (active) and -3%, respectively. For the same compound, the outcome in assay [5], in assay [6], in assay [7] and in assay [8] was inactive.
As for `CCCCNCc1ccc(OCc2cccc(COc3ccc(CNCCCC)cc3)c2)cc1`, the growth inhibition is 35% in assay [1] and 100% (active) in assay [4]. For the same compound, the inhibition in assay [2] is 98% (active); in assay [3] it was 5%. Moreover, the result in assay [5], in assay [6], in assay [7] and in assay [8] was inactive.
On to `O=C(Nc1ccc(SC(F)(F)F)cc1)Nc1ccc(Cl)c(Cl)c1`, for which the figures for the growth inhibition in assay [1] and in assay [4] were 99% (active) and 98% (active), respectively. Besides, the results for the inhibition in assay [2] and in assay [3] were 15% and 4%, respectively. In addition, the result in assay [5], in assay [6], in assay [7] and in assay [8] was inactive.
